Source: PubChem BioAssay (EPA / NIEHS)
Values joined by “and” are separate entries in the source; they are usually repeats but may differ in a detail not shown here. Equal values may be shown once. Where a structure was tested more than once in an assay, its records may differ in their call. Active and inactive are the calls of the source. The calls were made as follows: active = hit-call score of the fitted dose curve at least 0.9, where 1 is the maximum; inactive = score below 0.9.

assay: BSK_SAg_Proliferation: Cell Proliferation Assessment in the BioMAP Diversity Plus: SAg Assay (AID 2283095); conditions: primary human HUVEC with PBMC
Description: BSK_SAg is a cell-based, multiplexed-readout assay that uses umbilical vein endothelium and peripheral blood mononuclear cells, a human vascular primary cell co-culture, with measurements taken at 24 hours after chemical dosing in a 96-well plate.BSK_SAg_Proliferation is an assay component in the BSK_SAg assay. It measures protein content, a form of viability reporter, as detected with absorbance signals by Sulforhodamine staining technology. Data from the assay component BSK_SAg_Proliferation was analyzed into 1 assay endpoint. This assay endpoint, BSK_SAg_Proliferation, was analyzed with bidirectional fitting relative to DMSO as the negative control and baseline of activity. Using a type of viability reporter, measures of total protein for gain or loss-of-signal activity can be used to understand the viability at the cellular-level. Furthermore, this assay endpoint can be referred to as a secondary readout, because this assay has produced multiple assay endpoints where this one serves a viability function. To generalize the intended target to other relatable targets, this assay endpoint is annotated to the cell cycle intended target family, where the subfamily is proliferation.
The levels of cell surface (or secreted, indicated by the prefix "s") biomarker endpoints were measured by ELISA. Overt cytotoxicity to cells in confluent adherent cultures (all systems other than the BT system) was assessed by measuring total protein levels using sulforhodamine B (SRB) staining in parallel cultures at the time of biomarker measurements, indicated as SRB endpoints. For proliferation assays for adherent cell types, individual cell types are cultured at sub-confluence and relative cell numbers quantified by SRB staining at time points optimized for each system (48 h: 3C and CASM3C systems; 72 h: BT and HDF3CGF systems; 96 h: SAg system). SRB was performed by staining cells with 0.1% SRB after fixation with 10% TCA and reading wells at 560 nm.Viability and proliferation of PBMC (T cells) was quantified by Alamar Blue reduction for the SAg and BT systems. For PBMC viability (referred to as PBMC Cytotoxicity within the assay endpoint names), cells were plated (75,000/well in a 96-well plate) and then chemical samples added for 1 h before addition of activators, SEB and TSST-1 (20 ng/mL final concentration each). Cells were incubated for 90 h. Then, Alamar Blue (20 uL/well) (Invitrogen, Cat DAL1100) was added for 6 h, and the plates were read with a fluorescence microplate reader at 546/580 nm (excitation/emission). For PBMC proliferation, cells were plated and activated as above but incubated for only 16 h prior to addition of Alamar Blue. Plates were read after 6 h.

**Q.** For `O=C(NO)c1ccccc1`, which outcome is on record?
**A.** inactive

**Q.** For `CCCCC(CC)C(=O)OCCOCCOCCOCCOC(=O)C(CC)CCCC` (stereo not given), which outcome is on record?
**A.** inactive

**Q.** With `O=C1c2ccc(O)c(O)c2C(=O)c2c(O)ccc(O)c21` as the compound, how does the outcome read?
**A.** inactive

**Q.** Which outcome does the source give for `O=S(=O)(O)C(F)(F)C(F)(F)C(F)(F)C(F)(F)C(F)(F)C(F)(F)C(F)(F)C(F)(F)C(F)(F)C(F)(F)F` here?
**A.** inactive

**Q.** For `O=P(O)(O)CCC(F)(F)C(F)(F)C(F)(F)C(F)(F)C(F)(F)C(F)(F)F`, which outcome is on record?
**A.** inactive

**Q.** For `CC(=O)Nc1ccc(O)cc1`, which outcome is on record?
**A.** inactive

**Q.** For `O=C(NCc1ncc(C(F)(F)F)cc1Cl)c1c(Cl)cccc1Cl`, which outcome is on record?
**A.** inactive

**Q.** For `CCCCC=O`, which outcome is on record?
**A.** inactive

**Q.** For `CCCCC(CC)C(=O)O` (stereo not given), which outcome is on record?
**A.** inactive

**Q.** For `C=CC(=O)OCCC(F)(F)C(F)(F)C(F)(F)C(F)(F)C(F)(F)C(F)(F)C(F)(F)C(F)(F)F`, which outcome is on record?
**A.** inactive

**Q.** For `C=CC(C)(CCC=C(C)C)OC(C)=O` (stereo not given), which outcome is on record?
**A.** inactive

**Q.** Which outcome does the source give for `O=C1NS(=O)(=O)c2ccccc21` here?
**A.** inactive

**Q.** For `Cc1ccc(N=Nc2c(O)ccc3ccccc23)c(C)c1`, which AC50 is on record?
**A.** 4.79 µM (active)

**Q.** For `O=P(O)(O)CCC(F)(F)C(F)(F)C(F)(F)C(F)(F)C(F)(F)C(F)(F)C(F)(F)C(F)(F)F`, which outcome is on record?
**A.** inactive

**Q.** With `OCC(F)(F)C(F)(F)C(F)(F)C(F)(F)C(F)(F)C(F)(F)C(F)(F)C(F)(F)C(F)(F)C(F)(F)C(F)(F)F` as the compound, how does the AC50 read?
**A.** 476 nM (active) and 63.9 nM (active)

**Q.** With `O=C1OC2(c3ccccc31)c1cc(I)c(O)c(I)c1Oc1c2cc(I)c(O)c1I` as the compound, how does the outcome read?
**A.** inactive

**Q.** With `Cc1cccc2c1ccc1ccccc12` as the compound, how does the outcome read?
**A.** inactive

**Q.** For `C=COC(=O)C(C)(C)CCCCCC`, which AC50 is on record?
**A.** 30.7 µM (active)

**Q.** With `COc1cc(OC)nc(NC(=O)NS(=O)(=O)Nc2ccccc2C(=O)N(C)C)n1` as the compound, how does the outcome read?
**A.** inactive

**Q.** Which outcome does the source give for `CCC(C)c1ccccc1O` (stereo not given) here?
**A.** inactive

**Q.** With `Oc1cc2ccccc2cc1O` as the compound, how does the outcome read?
**A.** inactive

**Q.** For `CCCCCCCCCCCCOS(=O)(=O)O`, which outcome is on record?
**A.** inactive

**Q.** Which outcome does the source give for `CCCCCCCCCCCC` here?
**A.** inactive

**Q.** And the AC50?
**A.** 36.6 µM (active)

**Q.** Which outcome does the source give for `CC1=NN(c2ccccc2)C(=O)C1` here?
**A.** inactive

**Q.** Which AC50 does the source give for `O=C(CCCN1CCC(O)(c2ccc(Cl)cc2)CC1)c1ccc(F)cc1` here?
**A.** 27 µM (active)

**Q.** For `COc1cccc(O)c1`, which outcome is on record?
**A.** inactive

**Q.** For `O=C(CC(=O)C(F)(F)C(F)(F)C(F)(F)F)c1cccs1`, which AC50 is on record?
**A.** 13.5 µM (active) and 13.3 µM (active)

**Q.** Which AC50 does the source give for `CN(Cc1cnc2nc(N)nc(N)c2n1)c1ccc(C(=O)N[C@@H](CCC(=O)O)C(=O)O)cc1` here?
**A.** 3.39 µM (active) and 2.18 µM (active) and 1.17 µM (active)

**Q.** With `OCCN1CN(CCO)CN(CCO)C1` as the compound, how does the AC50 read?
**A.** 26 µM (active)

**Q.** For `CC[N+](CC)(CC)Cc1ccccc1`, which outcome is on record?
**A.** inactive

**Q.** Which outcome does the source give for `COCN(COC)c1nc(N(COC)COC)nc(N(COC)COC)n1` here?
**A.** inactive

**Q.** For `Cc1ccc(C(=O)c2ccccc2)cc1`, which outcome is on record?
**A.** inactive

**Q.** For `OCC(CO)(CBr)CBr`, which outcome is on record?
**A.** inactive

**Q.** With `O=C(O)CCC(F)(F)C(F)(F)C(F)(F)C(F)(F)C(F)(F)C(F)(F)F` as the compound, how does the outcome read?
**A.** inactive

**Q.** Which AC50 does the source give for `O=C(O)C(F)(F)OC(F)(F)C(F)(F)OC(F)(F)C(F)(F)OC(F)(F)C(F)(F)C(F)(F)C(F)(F)F` here?
**A.** 49.6 µM (active) and 47.7 µM (active)

**Q.** For `CN(CCO)S(=O)(=O)C(F)(F)C(F)(F)C(F)(F)C(F)(F)C(F)(F)C(F)(F)C(F)(F)C(F)(F)F`, which outcome is on record?
**A.** inactive

**Q.** With `CCCCc1oc2ccccc2c1C(=O)c1cc(I)c(OCCN(CC)CC)c(I)c1` as the compound, how does the AC50 read?
**A.** 4.1 µM (active)

**Q.** With `CS(=O)(=O)c1ccc([C@@H](CC2CCCC2)C(=O)Nc2cnccn2)cc1Cl` as the compound, how does the AC50 read?
**A.** 15.2 µM (active)

**Q.** Which outcome does the source give for `CCOC(=O)CN[C@@H](C(=O)N1CC[C@H]1C(=O)NCc1ccc(/C(N)=N/O)cc1)C1CCCCC1` here?
**A.** inactive
